Hits are enriched below; roughly 12% of the tested compounds scored in any of these assays.
Ins promoter up – MIN6 insulin promoter up-regulation; MIN6 insulin promoter-GFP reporter, high-content imaging; hits give high values; z-score at 5 µM; 190,000 tested, 0.3% active;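 active means z-score above 3 at 5 µM with at least 500 cells counted in the well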
Lmaj promast – Leishmania major promastigote growth inhibition; Leishmania major promastigotes, resazurin fluorescence viability; inhibition, % at 10 µM; 200,000 tested, 9% active; AID 1063; in the data active means inhibition above about 50%;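 further: promastigotes grown with compound for 44 hours at 28 °C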
Cl transport mod – modulators of human KCC2 chloride dependent transport. Q9H2X9. KCC2 cells, thallium flux FluoZin-2 fluorescence. B-score of Tl+ flux slope (higher = more flux/activation; lower = inhibition) at 10 µM. 190,000 tested, 2.2% active. AID 1456;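 active means thallium flux slope and its plate-corrected score both differing from the plate sample mean at a set confidence after two filtering rounds, in either direction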;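 further: slope of fluorescence scaled to starting intensity during 10 to 20 s after thallium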
Target sequence (Q9H2X9 whole entry, looked up): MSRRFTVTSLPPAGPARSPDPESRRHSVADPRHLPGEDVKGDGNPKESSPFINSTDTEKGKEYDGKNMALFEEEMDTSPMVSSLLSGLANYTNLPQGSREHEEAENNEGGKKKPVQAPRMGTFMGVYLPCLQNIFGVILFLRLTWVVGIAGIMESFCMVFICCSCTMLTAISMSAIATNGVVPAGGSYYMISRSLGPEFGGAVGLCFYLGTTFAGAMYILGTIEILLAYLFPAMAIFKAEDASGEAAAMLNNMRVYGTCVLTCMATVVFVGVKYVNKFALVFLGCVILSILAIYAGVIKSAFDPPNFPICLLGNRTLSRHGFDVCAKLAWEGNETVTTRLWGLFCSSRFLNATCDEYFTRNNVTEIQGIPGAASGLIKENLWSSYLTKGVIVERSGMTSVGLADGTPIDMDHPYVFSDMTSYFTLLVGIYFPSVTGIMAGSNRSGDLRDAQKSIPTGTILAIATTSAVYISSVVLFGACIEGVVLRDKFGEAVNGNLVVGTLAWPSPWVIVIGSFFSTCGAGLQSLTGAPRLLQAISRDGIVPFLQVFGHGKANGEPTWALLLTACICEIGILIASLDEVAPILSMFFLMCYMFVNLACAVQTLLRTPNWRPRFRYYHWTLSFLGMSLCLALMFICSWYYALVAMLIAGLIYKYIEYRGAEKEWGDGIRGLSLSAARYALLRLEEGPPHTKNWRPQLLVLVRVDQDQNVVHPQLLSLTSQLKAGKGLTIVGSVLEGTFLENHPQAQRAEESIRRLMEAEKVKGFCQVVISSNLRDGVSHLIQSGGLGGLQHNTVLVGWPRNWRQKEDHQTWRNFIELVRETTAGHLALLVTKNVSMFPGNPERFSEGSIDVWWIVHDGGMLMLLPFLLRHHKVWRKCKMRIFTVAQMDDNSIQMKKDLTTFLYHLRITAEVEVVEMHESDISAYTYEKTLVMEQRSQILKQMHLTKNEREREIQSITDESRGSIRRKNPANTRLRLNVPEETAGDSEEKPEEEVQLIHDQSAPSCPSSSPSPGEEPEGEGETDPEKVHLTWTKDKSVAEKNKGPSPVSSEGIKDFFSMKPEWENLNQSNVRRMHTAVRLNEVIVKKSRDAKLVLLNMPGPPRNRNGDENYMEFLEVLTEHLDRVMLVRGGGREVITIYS
INS promoter inh – TRM-6 insulin promoter activity inhibition; AID 1273; 130,000 tested, 0.9% active; TRM-6 cells (human fetal islet line), insulin promoter-eGFP reporter, imaging; reporter expression induced with tamoxifen; inhibition, % at 2 µM;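 active means inhibition above the mean plus 3 SD, with well images judged a real hit on visual review, cut at about 60% in these data, passing the limit was not always enough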
WT yeast gro inh – growth inhibition of WT yeast, mitochondrial fusion screen; 190,000 tested, 2.1% active; mitochondrial fusion phenotypic screen, WT strain; inhibition, % at 10 µM; in the data active means inhibition above about 58%; tested in S. cerevisiae
ROMK primary – modulators of human ROMK potassium channel. P48048. Tet-inducible ROMK, thallium flux fluorescence; actives lie on both sides. B-score at 10 µM. 130,000 tested, 2% active. AID 1918;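 active means signal ratio slope over the read window, or its plate-corrected B-score, at least 3 SD from the plate mean, either direction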;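 further: B-score of the F/F0 ratio slope over 7 to 12 s after thallium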
* hit, by the source's call; ? = inconclusive; nt = no result shown.

SMILES	Ins promoter up	Lmaj promast	Cl transport mod	INS promoter inh	WT yeast gro inh	ROMK primary
O=C(CCN1C(=O)C2C3C=CC(C3)C2C1=O)N1CCN(c2ccc(F)cc2)CC1 (stereo not drawn)	-0.12	-9	-0.056	nt	-4	nt
COc1ccc(C)cc1S(=O)(=O)N(C)CC(=O)N1CCN(c2ccccc2)CC1	0.22	0	0.22	-33	12	-0.2
COc1ccc(-c2[nH]ncc2CN(CCO)CC23CC4CC(CC(C4)C2)C3)c(OC)c1	1.6	11	nt	nt	12	-0.3
O=C(Oc1cccc2cccnc12)c1cccs1	-0.13	100*	nt	35	-24	0.3
Cc1nc2sc3c(c2c(=O)n1NC(=O)CCBr)CCCC3	-1	14	-0.037	nt	2	-1.4
Cc1c(Cl)c([N+](=O)[O-])nn1CC(=O)Nc1c(C)n(C)n(-c2ccccc2)c1=O	nt	-6	-0.04	-49	-10	nt
Cn1c(-c2ccc(Cl)cc2)cnc1NCc1cc2c(cc1[N+](=O)[O-])OCO2	-0.72	98*	-0.043	27	6	-1.9
Cc1[nH]nc2c1C(C1CC=CCC1)C(C#N)=C(N)O2 (stereo not drawn)	0.47	100*	-0.87	8	9	nt
COCCn1c(N)c(NCc2ccccc2)c(=O)n(CC(=O)Nc2cc(C)ccc2C)c1=O	0.03	-1	nt	-57	14	-0.23
O=C(/C=C/c1cn(-c2ccccc2)nc1-c1cccnc1)N1CCCC1	0.13	3	-2.8	-17	-2	-0.16
COc1ccc(N(C)C(=S)Nc2ccc3nc(C)c(C)nc3c2)cc1	-0.75	-3	0.067	nt	-9	nt
O=C(/C=C/c1ccccc1)NC(NC(=S)Nc1cc(Cl)ccc1Cl)C(Cl)(Cl)Cl (stereo not drawn)	0.17	99*	nt	-77	-1	nt
N#C/C(=C\c1c(N2CCCCC2)nc2ccccn2c1=O)C(=O)NCc1ccco1	-0.16	83*	-0.78	-3	-3	-0.55
CCSc1nnc(NC(=O)c2ccc(C)o2)s1	nt	-1	0.12	-9	-1	nt
CC(=O)NCCSC(=O)c1ccc(F)cc1	0.1	-4	0.68	-19	-9	nt
CC(=O)Nc1cc(C(=O)NCc2ccco2)ccc1Sc1ccc(F)cc1	0.96	5	0.61	35	-19	0.38
C[n+]1cccc2c(Br)ccc([O-])c21	0.01	nt	-0.069	nt	nt	nt
N=C1C(c2nc3ccccc3c(=O)[nH]2)=C(O)CN1CCc1ccccc1	1.4	60*	nt	nt	10	nt
Clc1ccccc1CSc1cc2c(nn1)-c1ccccc1CC2	-0.14	-1	-0.37	12	12	nt
CC1CCCN(c2ccc(/C=C(\C#N)c3nn(-c4ccccc4)c(N)c3C#N)cc2[N+](=O)[O-])C1 (stereo not drawn)	1.9	96*	2.2	nt	-4	nt
O=C(OCCN1C(=O)c2ccccc2C1=O)c1ccco1	nt	-4	-0.35	59	-21	nt
COc1ccc(NS(=O)(=O)c2cc(NC(=O)/C=C/c3cc(OC)ccc3OC)ccc2N2CCCCC2)cc1	-0.6	92*	0.1	31	3	0.41
COc1ccccc1NC(=O)C1=C(C)Nc2nc(-c3cccs3)nn2C1c1cccnc1 (stereo not drawn)	-0.82	97*	nt	nt	10	nt
C/C(CC(=O)N1CCN(C=O)CC1)=N\NC(=O)c1cc2ccccc2cc1O	0.56	10	0.02	14	-6	0.026
CCCCCC(=O)Nc1nc(C)c(-c2csc(Nc3ccccc3OCC)n2)s1	-1	52*	0.0026	-18	-15	nt
SMILES	Ins promoter up	Lmaj promast	Cl transport mod	INS promoter inh	WT yeast gro inh	ROMK primary
CCC(C)(C)NC(=S)Nc1ccc(-c2nc3ccc(C)cc3s2)cc1	0.31	75*	0.12	7	2	0.19
CN1CCN(CC(=O)N(C)c2nc(-c3ccccc3)cs2)CC1	-1.4	94*	nt	7	28	-1.2
Cc1nc([N+](=O)[O-])c(Br)n1CC(=O)c1ccc(F)cc1	nt	89*	-0.078	45	-16	0.71
COc1cccc(NC(=O)CN2CCN(c3ccc(F)cc3)CC2)c1	-0.07	8	-1.2	-6	16	nt
OC(CNCCC1C=Nc2ccccc21)Cn1c2ccc(Cl)cc2c2cc(Cl)ccc21 (stereo not drawn)	?	100*	1	20	98*	nt
Cc1c(Cl)cccc1NC(=O)C(=O)NNC(=O)c1ccccc1F	0.98	8	89*	nt	19	10*
COc1ccc(-c2ccc(C(c3c(C)[nH][nH]c3=O)c3c(C)[nH][nH]c3=O)o2)c([N+](=O)[O-])c1	0.54	61*	-0.3	nt	20	-0.023
NC(=O)COc1c(-c2ccco2)oc2ccccc2c1=O	0.46	-5	nt	nt	2	nt
O=C(O)CCC(=O)Nc1nnc(C(F)(F)F)s1	-0.24	-1	-0.064	7	-12	nt
COc1ccccc1NC(=O)CCSc1ccc(C)cc1	0.21	0	-1.2	0	-3	-0.025
O=C(C1=C[C@@H](c2ccccc2)C[C@@H](OCc2ccc(CO)cc2)O1)N1CCCCCCC1	-0.71	35	-1.1	nt	-3	nt
COc1ccc(N(C(=O)c2ccco2)C(C(=O)NC2CCCC2)c2ccc(N(C)C)cc2)cc1 (stereo not drawn)	0.79	54*	0.3	nt	5	nt
CCOC(=O)Cn1nc(-c2ccccc2)c2cnc3ccc(C)cc3c21	-0.54	8	-0.74	24	-7	-0.061
c1ccc(C(c2ccccc2)c2noc(CN3CCC(c4ccncc4)CC3)n2)cc1	-0.11	90*	-0.25	nt	23	-0.035
Cc1ccc(S(=O)(=O)c2c(C)nn(C(C)(C)C)c2OC(=O)C2CCCC2)cc1	-0.07	47	1.8	82*	72*	nt
COc1cc(C)ccc1OCCOCCN(C)Cc1ccccc1	-0.1	91*	-0.0048	-133	10	0.11
COc1ccc(CC2(C)OC(c3ccc(Cl)cc3)=NN2C(C)=O)cc1 (stereo not drawn)	nt	54*	0.2	nt	56	-1.7
O=C(CSCc1ccccc1)Nc1ccc2c(c1)C(=O)NC2=O	1.1	-3	0.082	6	-2	nt
Cc1c(C)n(Cc2ccccc2)c2ccc(C(=O)OCCCN(C)C)cc12	-0.25	100*	-0.34	0	87*	nt
CC(NS(=O)(=O)c1ccc(Br)cc1)C(N)=O (stereo not drawn)	-0.12	-3	0.83	48	66*	0.12
O=C(Cc1cccs1)N1CCN(c2nc(-c3ccc(Cl)cc3)cs2)CC1	-1.5	-3	0.58	-25	59*	nt
O=C(Nc1nnc(-c2cccs2)o1)c1cccc(F)c1	nt	94*	26*	nt	46	nt
CCC(=O)NC(c1ccc([N+](=O)[O-])cc1)c1c(O)ccc2ccccc12 (stereo not drawn)	0.02	69*	nt	-41	12	nt
COC(=O)C1=C(SC)N(c2ccccc2)C(c2ccccc2)CC1=O (stereo not drawn)	0.14	-2	-1.4	-10	6	nt
